Sampled rows, rich in hits. Any-hit rate of the full collection: about 1.5%.
ABCB6 inh 2 – human ABCB6 transporter inhibition | Q9NP58 | K562-ABCB6 porphyrin accumulation, flow cytometry, 1 h; stronger effect = lower value | fluorescence ratio to DMSO, % at 10 µM | 0.19% of 360,000 active | AID 602162;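 active = fluorescence ratio to DMSO below 75%, the collection mean minus 3 SD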;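 also: signal is porphyrin accumulated inside mitochondria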
DAGLB inhibitor – diacylglycerol lipase beta (human) inhibition | 0.059% of 340,000 active | inhibition, % at 5.17 µM | AID 504411 | HEK293T DAGLB membrane lysate, EnzChek fluorogenic substrate | Q8NCG7; in the data active = inhibition above about 34%
iPSC survival up – increases survival of single human iPS cells; survival enhancement, % at 20 µM; 0.044% of 360,000 active; hiPSC single-cell survival, ATPlite luminescence; 100% = ROCK inhibitor wells, 0% = DMSO; in the data active = survival enhancement above about 18%;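 also: cells exposed to compounds for 16 hours before the ATP read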
TMEM16A inh – blocks the mouse calcium-activated chloride channel TMEM16A | Q8BHY3 | HEK293 TMEM16A/YFP iodide influx fluorescence, ionomycin | normalized B-score (activity score, 25-100; higher = stronger inhibition) at 10 µM | 1.2% of 310,000 active | AID 588511;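 active = ratio plate-corrected score three or more library SD toward inhibition, starting fluorescence score within five deviations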;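 also: score derived from kinetic fluorescence span divided by baseline fluorescence per well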
TMEM16A act – activators or potentiators of mouse TMEM16A chloride channel. Q8BHY3. HEK293 TMEM16A/YFP-H148Q/I152L, iodide quench fluorescence; stronger effect = lower value. B-score at 10 µM. 0.3% of 340,000 active. AID 623877;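 active = fluorescence-ratio B-score plate-corrected deviation score at least 3 library SD below zero, with starting fluorescence score within 5 deviations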;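 also: channel opened by trigger with iodide after compound preincubation; score built on the fluorescence ratio of max minus min over baseline; more negative score means more quench and so TMEM16A activation or potentiation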
Of the large screens only hits and unclear results are named; the others gave an inactive call.

O=C(NC(c1cccnc1)C(F)(F)F)c1cc(COc2ccc3c(c2)CCCC3)on1 (stereo unspecified)	TMEM16A inh 25
O=S(=O)(Nc1cc(S(=O)(=O)N2CCOCC2)ccc1N1CCOCC1)c1ccc2c(c1)OCCO2	none
COc1ccc(CCC(=O)OCC(=O)c2c(N)n(CC(C)C)c(=O)n(C)c2=O)cc1	TMEM16A act -5.43
Cc1ccc(O)c(Nc2c3ccccc3nc3ccccc23)c1	TMEM16A inh 25
Fc1ccc(NC(=S)NCc2cccnc2)cc1	TMEM16A act -7
Brc1ccc2c(c1)OCCOCCOc1cc(Br)ccc1OCCOCCOCCO2	TMEM16A inh 100
CCOc1cc(CNCc2ccccc2)ccc1OCc1ccc(Cl)cc1	TMEM16A inh 100
CC(C)NC1(C(N)=O)CCNCC1	none (no result: TMEM16A inh)
Cn1nnc2cc(C(=O)NC3CC3)ccc21	TMEM16A act -29.4
CSC(=Nc1ccccc1)N=C(SCc1ccccc1)N(C)C	TMEM16A act -12.6 (no result: TMEM16A inh)
O=S(=O)(Nc1cc(S(=O)(=O)N2CCOCC2)ccc1O)c1ccc2c(c1)OCCCO2	TMEM16A act -22.4 (no result: TMEM16A inh)
Cc1ccccc1N=Nc1ccc(O)c2ncccc12	none
Cc1cc[n+](-c2[nH]c(=O)sc2/C=N/NC([S-])=Nc2ccccc2)cc1	TMEM16A act -5.05
O=C(NCC(F)(F)F)c1ccc2sc([C@H]3C[C@H](O)[C@@H](CO)O3)nc2c1	none (no result: DAGLB inhibitor, TMEM16A inh, TMEM16A act)
O=[N+]([O-])c1ccc(S(=O)(=O)Nc2nc(-c3ccccc3)cs2)cc1	TMEM16A inh 100
Nn1c(SCC(=O)NNC(=O)c2ccccc2)nnc1-c1ccccc1F	none
OCC1(CCOc2ccccc2)CCN(Cc2ccc(OC(F)F)cc2)CC1	none
Cc1ccc(NC(=O)CSc2ncnc3ccccc23)cc1S(=O)(=O)N1CCOCC1	TMEM16A inh 25
COCCN(C(=O)COC(=O)Cc1ccc(Cl)cc1)c1c(N)n(Cc2ccccc2)c(=O)[nH]c1=O	none (no result: TMEM16A inh, TMEM16A act)
N#C/C(=C\c1cccs1)Sc1nc2ccccc2s1	TMEM16A act -20
Cc1ccc(S(=O)(=O)NCC(c2ccco2)N2CCc3ccccc3C2)cc1 (stereo unspecified)	TMEM16A inh 25
CCOc1ccc(S(=O)(=O)N2CCOCC2)c2ccccc12	none
Cc1ccc(S(=O)(=O)N(C)C)cc1NC(=O)CN1C(=O)NC2(CCc3ccccc32)C1=O (stereo unspecified)	none (no result: TMEM16A inh, TMEM16A act)
Cc1ccc(C2NC(=O)c3ccccc3N2)c(C)c1 (stereo unspecified)	none (no result: TMEM16A inh)
O=C(CCNC(=O)N1CC(=O)Nc2ccccc21)Nc1ccc(Br)cc1F	none
O=C1c2ccccc2C(=O)N1OCCCN1C(=O)c2ccccc2S1(=O)=O	ABCB6 inh 2 31.0 (no result: TMEM16A inh)
CC(Oc1ccccc1)c1ccnc2nc(N3CCOCC3)nn12 (stereo unspecified)	none
O=c1c2ccccc2sc2ccc(NCCCN3CCOCC3)cc12	none
CC(C)N1CCC1(C)C(=O)Nc1ccc2cn[nH]c2c1 (stereo unspecified)	none (no result: DAGLB inhibitor, TMEM16A inh, TMEM16A act)
COCCn1c(-c2ccc(OC(F)(F)C(F)C(F)(F)F)cc2)nc2c1c(=O)[nH]c(=O)n2CC(C)C (stereo unspecified)	TMEM16A inh 100
CC(C)c1ccc(COc2ccc(C(=O)N3CCOCC3)cc2)cc1	none
CCOC(=O)C1(CCOc2ccccc2)CCN(Cc2ccncc2)CC1	none
c1ccc(CCNc2cnccn2)cc1	TMEM16A act -4.68
CCC(C)c1ccc(NC(=O)N2CCOCC2)cc1 (stereo unspecified)	none
CCn1c(CNC(=O)Cc2ccc(OC)cc2)nnc1SCC(=O)c1ccccc1	TMEM16A act -35 (no result: TMEM16A inh)
O=C(Nc1ccc(N2CCOCC2)cc1)c1cccc(S(=O)(=O)N2CCCC2)c1	iPSC survival up 24
COc1cccc(Oc2ccc(N/C=C/C(=O)C(C)(C)C)cc2)c1	TMEM16A inh 25
Cc1ccc(NS(=O)(=O)c2ccc3c(c2)CC(=O)N3)c(C)c1	iPSC survival up 30.7
CCN(CC(=O)NCc1cccs1)C(=O)c1cc(Br)ccc1O	none (no result: TMEM16A inh)
Oc1ccc(-c2onc(C(F)(F)F)c2-c2cscn2)c(O)c1	iPSC survival up 19.6

Bioassay records (PubChem)
